HP1b binding inh: inhibitors of HP1-beta chromodomain binding to methylated histone tails. P83916. AlphaScreen HP1-beta / biotin-H3K9me3 peptide binding. Potency, µM (top dose mostly 114 µM), usual class: inhibitors. hit rate 0.56% among 390,000. AID 540317; further: nearly all actives have a fitted effect of over 70% in size
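HP1-beta protein (50 nM final) preincubated 30 min at room temperature with biotinylated H3(1-18)K9me3 peptide (50 nM) in PBS pH 7.4, 0.01% Tween-20, then compound added for 30 min. AlphaScreen streptavidin donor/nickel chelate acceptor beads (10 ug/mL final), 30 min dark, luminescence read.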
JMJD2A Tudor inh: JMJD2A Tudor domain (human) inhibition; O75164; Potency, µM (highest dose often 114 µM), hits mostly inhibitors; AlphaScreen JMJD2A-Tudor / H3K4me3 peptide binding; AID 504339; hit rate 4.4% among 390,000; further: nearly all actives have a fitted effect of over 50% in size
BAZ2B block: blocks human BAZ2B. hit rate 4.4% among 360,000. Q9UIF8. AID 504333. AlphaScreen BAZ2B-H3K14Ac peptide displacement. Potency, µM (highest dose often 114 µM), actives largely listed as inhibitors; further: nearly all actives have a fitted effect of over 60% in size
Target sequence (Q9UIF8 whole entry, looked up): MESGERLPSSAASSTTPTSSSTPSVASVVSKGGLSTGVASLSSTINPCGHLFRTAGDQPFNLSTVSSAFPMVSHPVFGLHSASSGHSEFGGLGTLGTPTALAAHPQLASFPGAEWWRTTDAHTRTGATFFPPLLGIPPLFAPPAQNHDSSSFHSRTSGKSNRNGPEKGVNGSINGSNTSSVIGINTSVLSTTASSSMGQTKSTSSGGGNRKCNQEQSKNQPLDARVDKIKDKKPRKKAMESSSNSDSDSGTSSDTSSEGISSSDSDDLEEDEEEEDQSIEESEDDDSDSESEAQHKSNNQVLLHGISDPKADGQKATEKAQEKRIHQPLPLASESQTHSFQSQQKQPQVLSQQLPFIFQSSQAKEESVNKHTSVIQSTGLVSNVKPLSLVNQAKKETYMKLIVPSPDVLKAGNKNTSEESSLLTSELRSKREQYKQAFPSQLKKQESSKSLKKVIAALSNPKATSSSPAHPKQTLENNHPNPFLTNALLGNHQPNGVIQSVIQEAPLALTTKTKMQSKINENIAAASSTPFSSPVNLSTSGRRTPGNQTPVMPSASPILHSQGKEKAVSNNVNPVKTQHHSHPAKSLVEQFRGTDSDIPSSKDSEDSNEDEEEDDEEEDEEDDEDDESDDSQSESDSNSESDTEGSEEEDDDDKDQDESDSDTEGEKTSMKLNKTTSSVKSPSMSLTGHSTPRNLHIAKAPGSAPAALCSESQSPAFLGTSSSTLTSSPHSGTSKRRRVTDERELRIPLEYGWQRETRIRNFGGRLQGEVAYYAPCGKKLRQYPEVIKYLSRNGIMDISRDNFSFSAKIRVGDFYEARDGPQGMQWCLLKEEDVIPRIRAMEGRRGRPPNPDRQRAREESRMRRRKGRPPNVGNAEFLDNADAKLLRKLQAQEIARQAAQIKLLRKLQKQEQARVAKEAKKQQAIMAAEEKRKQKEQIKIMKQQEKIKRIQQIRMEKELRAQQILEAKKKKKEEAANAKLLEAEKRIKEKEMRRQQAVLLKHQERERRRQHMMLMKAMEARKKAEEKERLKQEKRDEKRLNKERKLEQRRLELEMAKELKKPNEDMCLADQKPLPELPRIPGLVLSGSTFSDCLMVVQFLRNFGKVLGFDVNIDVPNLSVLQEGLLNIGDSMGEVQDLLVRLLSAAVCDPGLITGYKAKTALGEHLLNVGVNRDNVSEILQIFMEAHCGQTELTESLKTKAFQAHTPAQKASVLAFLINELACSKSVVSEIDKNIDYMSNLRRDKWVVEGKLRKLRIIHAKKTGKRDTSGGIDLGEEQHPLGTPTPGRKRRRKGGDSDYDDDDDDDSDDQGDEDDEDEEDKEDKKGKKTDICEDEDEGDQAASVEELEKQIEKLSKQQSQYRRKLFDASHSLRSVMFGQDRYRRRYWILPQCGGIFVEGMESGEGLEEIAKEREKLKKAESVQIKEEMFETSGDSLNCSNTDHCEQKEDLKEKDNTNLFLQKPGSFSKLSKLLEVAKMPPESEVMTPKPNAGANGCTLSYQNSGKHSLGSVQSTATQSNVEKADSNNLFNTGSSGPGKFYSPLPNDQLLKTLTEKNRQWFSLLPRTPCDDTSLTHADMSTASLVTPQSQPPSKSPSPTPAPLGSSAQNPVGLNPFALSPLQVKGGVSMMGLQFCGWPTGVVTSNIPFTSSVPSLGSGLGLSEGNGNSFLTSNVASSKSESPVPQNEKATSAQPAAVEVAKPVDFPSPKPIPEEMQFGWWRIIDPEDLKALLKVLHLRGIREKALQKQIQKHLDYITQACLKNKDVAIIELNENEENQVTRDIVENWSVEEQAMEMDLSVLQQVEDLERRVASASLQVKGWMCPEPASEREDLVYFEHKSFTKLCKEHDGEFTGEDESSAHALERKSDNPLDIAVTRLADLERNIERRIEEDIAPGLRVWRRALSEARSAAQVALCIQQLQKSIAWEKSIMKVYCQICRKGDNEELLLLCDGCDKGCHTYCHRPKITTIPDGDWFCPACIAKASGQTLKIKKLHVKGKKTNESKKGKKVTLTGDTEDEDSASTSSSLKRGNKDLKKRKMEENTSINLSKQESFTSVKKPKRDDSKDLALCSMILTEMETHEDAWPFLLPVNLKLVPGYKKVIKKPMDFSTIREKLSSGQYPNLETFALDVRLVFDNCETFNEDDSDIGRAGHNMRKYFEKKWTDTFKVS
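Complex of BAZ2B and biotin-H3K14Ac (50 nM apiece) forms over 30 min at RT, then faces library compounds up to 110 uM for another 30 min; AlphaScreen beads added, 20 min dark incubation, luminescence read.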
GLS inhibitor: blocks human kidney-isoform glutaminase activity; GLS enzymatic activity, qHTS titration; Potency, µM (highest dose often 45.5 µM), usual class: inhibitors; hit rate 0.21% among 410,000; AID 624170
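Coupled fluorescence readout: glutamate oxidase/HRP/Amplex Red detect glutamate formed by hKGA from L-glutamine (1 mM solution added). Buffer 45 mM KH2PO4 pH 8.2, 0.02% Tween-20; reads at t0 and 30 min RT.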
G9a inh: inhibitors of human histone lysine methyltransferase G9a. Q96KQ7. G9a H3K9 monomethylation, AlphaScreen, 2 h. Potency, µM (doses to about 102 µM), usual class: inhibitors. hit rate 8.8% among 350,000. AID 504332; further: nearly all actives have a fitted effect of over 75% in size
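Readings reflect AlphaScreen signal from monomethyl-H3K9 antibody detection. HMT at 20 nM; substrate b-H3K9 500 nM; cofactor SAM 20 uM; 2 h RT reaction; compounds tested as titrations in qHTS with 15 min preincubation.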
A number is an active result; [ ] = remark or other dose. Compounds with a hit are over-represented: about 10% of the library has one in this group of screens. The call rests on the fitted dose curve; in most records, active means well fitted curve in the direction sought with a large enough effect; inconclusive means small, poorly fitted or top-dose-only effect, or another doubt; inactive means no such curve, though single readings can be large; an effect the other way counts as inactive or inconclusive.

Results for CCN(CC)c1cc2nonc2c2nonc12 ?
HP1b binding inh: inactive; JMJD2A Tudor inh: inactive; BAZ2B block: inactive; GLS inhibitor: inactive; G9a inh: inactive

What do the screens show for `CC1CCc2nc3ccc(S(=O)(=O)N4CCC(C(=O)N5CCCCC5)CC4)cc3c(C(=O)O)c2C1` (configuration not stated)?
HP1b binding inh: inactive; JMJD2A Tudor inh: inactive; BAZ2B block: inactive; GLS inhibitor: inactive; G9a inh: 44.7µM

How did COc1ccc(CCN2CC(C(=O)NCCc3cnn(C)c3)CCC2=O)cc1 (configuration not stated) do in these assays?
HP1b binding inh: inactive; JMJD2A Tudor inh: 20µM; BAZ2B block: inactive; GLS inhibitor: inactive; G9a inh: inactive

How did C=CCOc1ccc(C2c3c(oc4ccccc4c3=O)C(=O)N2CCCN2CCOCC2)cc1 (configuration not stated) do in these assays?
HP1b binding inh: inactive; JMJD2A Tudor inh: inactive; BAZ2B block: inactive; GLS inhibitor: inactive; G9a inh: 50.1µM

How did CCSc1ncc(Cl)c(C(=O)N(Cc2ccc(N(C)C)cc2)Cc2ccco2)n1 do in these assays?
HP1b binding inh: inconclusive; JMJD2A Tudor inh: 18µM; BAZ2B block: 10µM; GLS inhibitor: inactive; G9a inh: 13µM

What do the screens show for `CCCCCCC1CC(=CN(C)C)C(=O)O1` (configuration not stated)?
GLS inhibitor: inactive

Results for COc1ccccc1Cn1c(=S)[nH]c2cc(C(=O)N3CCC(C(N)=O)CC3)ccc2c1=O ?
HP1b binding inh: inactive; JMJD2A Tudor inh: inactive; BAZ2B block: inactive; GLS inhibitor: inconclusive; G9a inh: 79µM

How did COc1cccc(CN2CC(C(=O)NCc3cccc(N4CCCC4)c3)CCC2=O)c1 (configuration not stated) do in these assays?
HP1b binding inh: inactive; JMJD2A Tudor inh: inactive; BAZ2B block: inconclusive; GLS inhibitor: inactive; G9a inh: 79.4µM

Results for CC1CC(C(F)F)n2nc(C(=O)O)cc2N1 (configuration not stated) ?
HP1b binding inh: inactive; JMJD2A Tudor inh: 20µM; BAZ2B block: inactive; GLS inhibitor: inactive; G9a inh: inactive

How did Cc1cc(-c2ccc(/C=N/n3cnnc3)o2)c(C)c([N+](=O)[O-])c1 do in these assays?
HP1b binding inh: inactive; JMJD2A Tudor inh: inconclusive; BAZ2B block: inactive; GLS inhibitor: inactive; G9a inh: 40µM

How did CCOc1ccc(-c2nc(C#N)c(N3CCCCCC3)o2)cc1 do in these assays?
HP1b binding inh: inconclusive; JMJD2A Tudor inh: 35µM; BAZ2B block: 11µM; GLS inhibitor: inactive; G9a inh: 7.9µM

Results for O=c1c(O[C@@H]2O[C@H](CO)[C@@H](O)[C@H](O)[C@H]2O)c(-c2ccc(O)cc2)oc2cc(O)cc(O)c12 ?
HP1b binding inh: inactive; JMJD2A Tudor inh: inactive; GLS inhibitor: inactive

What do the screens show for `CC1(C(=O)NS(=O)(=O)Cc2ccccc2C(F)(F)F)CCN1C(=O)c1ccco1` (configuration not stated)?
GLS inhibitor: inactive

How did COC(=O)c1sccc1S(=O)(=O)N(CC(=O)Nc1c(C)cccc1C)c1ccc(C)c(C)c1 do in these assays?
HP1b binding inh: inactive; JMJD2A Tudor inh: inactive; BAZ2B block: inactive; GLS inhibitor: inactive; G9a inh: inactive

What do the screens show for `Cc1ccccc1-c1cc2nc(Oc3ccc4c(c3)OCO4)n(C)c(=O)c2s1`?
GLS inhibitor: inactive

What do the screens show for `N#CCCN(C(=S)NC(=O)c1cccs1)c1ccccc1F`?
HP1b binding inh: inconclusive; JMJD2A Tudor inh: inconclusive; BAZ2B block: inconclusive; GLS inhibitor: inactive; G9a inh: 4µM

How did CCOc1[nH]n(-c2ccccc2)c(=O)c1C=Nc1ccc(C)cc1 do in these assays?
HP1b binding inh: inactive; JMJD2A Tudor inh: inactive; BAZ2B block: inconclusive; GLS inhibitor: inactive; G9a inh: inactive

What do the screens show for `Cc1cccc(OCc2n[nH]c(=S)n2-c2ccccc2)c1`?
HP1b binding inh: inactive; JMJD2A Tudor inh: inconclusive; BAZ2B block: inconclusive; GLS inhibitor: inactive

Results for CCc1nc(SCC(=O)c2ccc3c(c2)OCCO3)c2ccccc2n1 ?
HP1b binding inh: inactive; JMJD2A Tudor inh: inactive; BAZ2B block: inactive; GLS inhibitor: inactive; G9a inh: 8.91µM

Results for S=C(c1ccc(-c2cccc(Cl)c2)o1)N1CCCCC1 ?
HP1b binding inh: inconclusive; JMJD2A Tudor inh: 28.2µM; BAZ2B block: 31.6µM; GLS inhibitor: inconclusive; G9a inh: 11.2µM

What do the screens show for `COc1ccccc1NCC(=O)c1ccc(Cl)cc1`?
HP1b binding inh: inconclusive; JMJD2A Tudor inh: inconclusive; BAZ2B block: inconclusive; GLS inhibitor: inactive; G9a inh: 50µM

Results for C#CCOCCOCCOCCNc1nc(N2CCN(C(=O)C([C@@H](C)CC)n3cc(C(N)COC(=O)C(F)(F)F)nn3)CC2)nc(N2CCN(C(=O)[C@H](Cc3cc4ccccc4[nH]3)n3cc(C(N)CO)nn3)CC2)n1 (some centres not stated) ?
HP1b binding inh: inactive; JMJD2A Tudor inh: 50µM; GLS inhibitor: inactive

What do the screens show for `CCc1ccc(NC(=O)Cn2c(=O)n(Cc3nc(C)no3)c(=O)c3cc4c(cc32)OCO4)cc1`?
HP1b binding inh: inactive; JMJD2A Tudor inh: inactive; BAZ2B block: inactive; GLS inhibitor: inactive; G9a inh: inactive

What do the screens show for `Cc1ccc(CCNC(=O)CN2CCN(Cc3ccc(Cl)cc3)C2=O)cc1`?
HP1b binding inh: inactive; JMJD2A Tudor inh: inactive; BAZ2B block: inactive; GLS inhibitor: inactive; G9a inh: inactive

Results for CN(CC(=O)Nc1ccc(S(N)(=O)=O)cc1)Cc1ccccc1F ?
HP1b binding inh: inactive; JMJD2A Tudor inh: inactive; BAZ2B block: inactive; GLS inhibitor: inactive; G9a inh: inactive

What do the screens show for `COCCOc1ccc(C(F)(F)F)cc1Nc1nc2ccccc2o1`?
HP1b binding inh: inactive; JMJD2A Tudor inh: 28µM; BAZ2B block: inactive; GLS inhibitor: inactive; G9a inh: inconclusive

How did COc1ccc2[nH]c3c(NCCC4=CCCCC4)ncnc3c2c1 do in these assays?
HP1b binding inh: inactive; JMJD2A Tudor inh: 50.1µM; BAZ2B block: 28.2µM; GLS inhibitor: inactive; G9a inh: inactive

Results for COC1(C)CC2C(CC1OC(=O)c1cc([N+](=O)[O-])cc([N+](=O)[O-])c1)C2(C)C (configuration not stated) ?
HP1b binding inh: inconclusive; JMJD2A Tudor inh: 25µM; BAZ2B block: 7.1µM; GLS inhibitor: inactive; G9a inh: 13µM

Results for CN1C[C@@H]2[C@@H]3C(=O)N(Cc4ccccc4)C(=O)[C@@H]3[C@](C)(C1=O)N2C(=O)c1ccccc1 ?
HP1b binding inh: inactive; JMJD2A Tudor inh: inactive; GLS inhibitor: inactive

Results for COc1cc(/C=N/N=C(\N)c2nonc2N)ccc1O ?
HP1b binding inh: inactive; JMJD2A Tudor inh: inactive; BAZ2B block: inactive; GLS inhibitor: inactive; G9a inh: inactive

Results for Cc1ccc(NC(=O)C2=C(c3ccccc3)S(=O)(=O)CCS2(=O)=O)cc1 ?
HP1b binding inh: inactive; JMJD2A Tudor inh: inconclusive; BAZ2B block: inactive; GLS inhibitor: inactive; G9a inh: 39.8µM

How did c1ccc(Nc2nc(-c3ccoc3)nc3ccccc23)cc1 do in these assays?
G9a inh: inactive[0.501 µM]

What do the screens show for `O=C(CCN1C(=O)/C(=C/c2cccs2)SC1=S)Nc1ccc(C(=O)O)c(O)c1`?
HP1b binding inh: inactive; JMJD2A Tudor inh: inactive; BAZ2B block: 56µM; GLS inhibitor: inactive; G9a inh: 45µM

What do the screens show for `O=C(Nc1cccc(C(F)(F)F)c1)c1cc(Br)cc2c1OCC2`?
HP1b binding inh: inactive; JMJD2A Tudor inh: inactive; BAZ2B block: inactive; GLS inhibitor: inactive; G9a inh: inactive

From PubChem
